Results from PubChem BioAssay AID1628 (Sanford-Burnham Center for Chemical Genomics, 2009).
The campaign covered roughly 190,000 compounds. About 930 (0.49%) were called active. The list shows a part of the results. Entries with a potency or affinity are not part of this list. Unmarked numbers belong to inactive results.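 The calls were made as follows: active = z-score of insulin promoter reporter brightness in nuclei below -3 at 5 µM, with at least 500 cells counted; inconclusive = wells with under 500 cells, flagged as toxic or sparse; inactive = the rest.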

Assay: insulin promoter down-regulators in MIN6 cells, imaging, high-content screening, mouse beta cells (AID 1628)
Details: MIN6 insulin promoter GFP reporter, at 5 µM, hits give low values

| Structure (SMILES) | z-score |
| --- | --- |
| COc1ccc(C2CC(=O)N(CCCN(C)CCc3ccc(OC)c(OC)c3)C2)cc1 (stereo unspecified) | 1.63 |
| Cc1nc2ccc(S(=O)(=O)NC(C(=O)N3CCC(C)CC3)C(C)C)cc2s1 (stereo unspecified) | -4.34 (active) |
| Cn1nc(CC(=O)Nc2cccc3ncccc23)c2ccccc2c1=O | -4.57 (active) |
| CC(C)c1cccc(O)c(=O)c1 | -0.46 |
| O=C(CN(C1CCCCC1)S(=O)(=O)c1ccccc1)NCc1ccco1 | 0.65 |
| Nc1c(C(=O)Nc2nc3ccccc3s2)sc2nc(-c3cccs3)ccc12 | 5.64 |
| O=C1C=C(Nc2ccccc2)C(=O)c2ccccc21 | -0.04 |
| COc1cccc(/C=N/NC(=O)CCn2cnc3ccccc32)c1 | 3.74 |
| COC(=O)c1cc2c(-c3ccccc3)cc3ccccn3c-2c1C(=O)OC | 3.3 |
| COc1cc2nc(/C=C/c3ccc(N(C)C)cc3)sc2cc1SC | 15.9 |
| COC1OC(CO)C(O)C(O)C1O (stereo unspecified) | -0.58 |
| CNc1nc2c(c(=O)n(C)c(=O)n2C)n1Cc1ccccc1 | -5.04 (active) |
| Nc1c(C(=O)C2CC2)sc2nc(-c3ccccc3)cc(C(F)(F)F)c12 | 11.2 |
| O=C(Nc1ccc(Cl)cn1)c1ccc([N+](=O)[O-])o1 | -3.08 (active) |
| Cc1ccc2nc(C(Cl)(Cl)Cl)nc(N/N=C/c3ccncc3)c2c1 | 2.39 |
| COc1cc2cccc(OC)c(=O)c2c(OC)c1OC | 0.56 |
| Cc1cc(SCCOc2ccccc2)nc(N)n1 | 3.13 |
| O=C(O)c1ccccc1-c1ccccc1C(=O)NNc1ccccc1 | -3.66 (active) |
| C=CCn1c(C)cc(C(=O)CSc2nnc(-c3cccc(S(=O)(=O)N(CC)CC)c3)o2)c1C | -3.66 (active) |
| Cc1ccc(NC(=O)N(Cc2ccc3c(c2)OCO3)Cc2cc3cc4c(cc3[nH]c2=O)OCCO4)cc1 | -5.39 (active) |
| Cn1c(SCC(=O)NNC(=O)Cc2ccccc2)nnc1-c1ccc(Cl)cc1 | -3.49 (active) |

| Structure (SMILES) | z-score |
| --- | --- |
| Cc1cc(SCC(=O)N2CCCC2)nc2ccccc12 | -0.89 |
| O=C(NCc1cccnc1)c1cnn2ccccc12 | -7.96 (active) |
| Cc1[nH]c2ccccc2c1C(=O)CN1CCCCC1C (stereo unspecified) | -1.61 |
| COc1ccc2c(c1)oc(=O)c1ccccc12 | -0.04 |
| O=C(OCCN1C(=O)c2cccc3c(N4CCOCC4)ccc(c23)C1=O)c1ccc(Cl)cc1Cl | 3.13 |
| COc1ccccc1NC(=S)N(Cc1ccc(C)cc1)Cc1ccccn1 | 1.92 |
| CC(=O)c1c(N2CCOCC2)[nH]c(-c2ccccc2)nc1=S | 7.72 |
| Cc1nn(-c2ccccc2)c(C)c1/C=N/NC(=O)CSc1nnc(SCc2ccccc2Cl)s1 | -3.39 (active) |
| Cc1c(Cl)cccc1NC(=O)CN1CCN(CCN=CC2=C(O)CC(c3ccccc3)CC2=O)CC1 (stereo unspecified) | 2.18 |
| COc1ccc(NC(=O)c2[nH]c(C)c(C(C)=O)c2C)cc1Cl | 3.83 |
| COC(=O)c1cccc(N2C(=O)c3cccnc3C2=O)c1 | 0.1 |
| Cc1cc(/C=C2\SC(=S)NC2=O)c(C)n1C1CC1 | 3.04 |
| CC1CC(C)CN(C(=O)C(NS(=O)(=O)c2ccc3c(c2)oc(=O)n3C)C(C)C)C1 (stereo unspecified) | -5.42 (active) |
| CC(C)(C)NC(=O)CSc1n[nH]c(=O)n1-c1ccccc1 | 2.5 |
| COc1ccc(CN2CCN(c3ccccn3)CC2)cc1OCc1ccccc1 | -8.87 (active) |
| c1ccc2nc(-c3ccc4c(c3)OCO4)ccc2c1 | -0.48 |
| O=[N+]([O-])c1ccc(/C=C/C2=NN(c3ccccc3)C(c3ccco3)C2)o1 (stereo unspecified) | 12.4 |
| CNC(=O)C1CC(=O)N/C(=N/N=C(\C)c2cccs2)S1 (stereo unspecified) | 3.72 |
| Cc1ccc(NS(=O)(=O)c2cc(C(=O)O)ccc2Cl)c(C)c1 | 1.63 |
| O=C(Oc1ccc2ccccc2c1)c1ccco1 | -0.59 |
| CCOc1cccc(NC(=O)Cc2cccs2)c1 | -3.39 (active) |

| Structure (SMILES) | z-score |
| --- | --- |
| Cc1ccc(CN2CCN(/N=C/C=C/c3ccccc3[N+](=O)[O-])CC2)cc1 | -4.13 (active) |
| CCN1/C(=C/C(C)=C/c2sc3ccccc3[n+]2CC)Sc2ccccc21 | -3.52 (active) |
| COC(=O)[C@H]1[C@H](C(=O)OC)[C@@H](C(=O)OC)N(c2ccc(OC)cc2)[C@@H]1C(=O)OC | -4.45 (active) |
| O=C(CSc1ccc(-c2ccccc2)nn1)NCC1CCCO1 (stereo unspecified) | 3.02 |
| COc1ccc(Cc2nnc(NC(=O)Cc3cccs3)s2)cc1 | 3.48 |
| CCOC(=O)N1CCN(S(=O)(=O)c2ccc3c(c2)oc(=O)n3C)CC1 | 3.1 |
| O=S1(=O)N=C(N(CCO)/N=C/c2ccncc2)c2ccccc21 | 2.42 |
| Cc1cc(C)nc(SCSc2nc(C)cc(C)n2)n1 | 4.55 |
| Cc1cccc(NC(=O)/C=C/c2ccc([N+](=O)[O-])s2)c1 | 9.92 |
| Nc1c(C(=O)c2ccc(Cl)cc2)sc2nsc(SCCN3CCOCC3)c12 | 4.91 |
| CCN(CC)c1ccc2cc(S(=O)(=O)c3ccc(Cl)cc3)c(=O)oc2c1 | 6.96 |
| CCOc1ccc(NS(=O)(=O)c2ccc(NS(=O)(=O)c3ccccc3)cc2)cc1 | 7.53 |
| CCOC(=O)C1C(=O)C=C(c2cccc(NS(C)(=O)=O)c2)CC1c1ccco1 (stereo unspecified) | -3.47 (active) |
| COc1ccc(C2C(C#N)=C(N)N(c3ncn[nH]3)C3=C2C(=O)CCC3)cc1 (stereo unspecified) | 1.75 |
| O=C(Nc1nc2ccccc2n1CCN1CCOCC1)c1ccc(COc2ccccc2Br)o1 | -3.48 (active) |
| COc1ccc(/C=C2/SC(=O)N(CCNC(=O)C3CCCN3C(=O)c3cccs3)C2=O)cc1 (stereo unspecified) | -4.56 (active) |
| CCCN1CCc2c(sc(NC(=S)NC(=O)c3ccccc3)c2C#N)C1 | 5.2 |
| Cn1c(=O)c(NC2CCCCC2)c2c3c(cccc31)C(=O)c1ccccc1-2 | 16.9 |
| Cc1ccc(S(=O)(=O)Cn2nnnc2C(CC(C)C)N2CCN(c3ccccc3)CC2)cc1 (stereo unspecified) | -4.77 (active) |
